# Measurements reported in PubChem BioAssay (EPA / NIEHS).
# Calls of active or inactive are those of the source. How the source made its calls: active means hit-call score of the fitted dose curve at least 0.9, where 1 is the maximum; inactive means score below 0.9.
# Experiments:
# [1] = ATG_CRE_CIS: Attagene CIS-FACTORIAL HepG2 Assay for human cAMP Responsive Element (CRE) binding protein 3 (AID 2282926); conditions: HepG2 CRE cis-reporter, Attagene multiplexed mRNA; actives raise or lower the signal
# Summary of the method: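 Induced reporter mRNA from a CRE cis element, measured in HepG2 among many multiplexed units at 24 h. Detection used RT-PCR plus capillary electrophoresis of fluorescent fragments; DMSO served as negative control.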
# [2] = molecular target: CCAAT/enhancer-binding protein beta (Homo sapiens) (UniProt P17676); assay: ATG_C_EBP_CIS: Attagene CIS-FACTORIAL HepG2 Assay for human CCAAT/Enhancer Binding Protein (C/EBP) beta (AID 2282927); conditions: HepG2 Attagene cis-factorial transcription factor reporter; actives raise or lower the signal
# Chain of CCAAT/enhancer-binding protein beta (Homo sapiens) (P17676 whole entry, looked up): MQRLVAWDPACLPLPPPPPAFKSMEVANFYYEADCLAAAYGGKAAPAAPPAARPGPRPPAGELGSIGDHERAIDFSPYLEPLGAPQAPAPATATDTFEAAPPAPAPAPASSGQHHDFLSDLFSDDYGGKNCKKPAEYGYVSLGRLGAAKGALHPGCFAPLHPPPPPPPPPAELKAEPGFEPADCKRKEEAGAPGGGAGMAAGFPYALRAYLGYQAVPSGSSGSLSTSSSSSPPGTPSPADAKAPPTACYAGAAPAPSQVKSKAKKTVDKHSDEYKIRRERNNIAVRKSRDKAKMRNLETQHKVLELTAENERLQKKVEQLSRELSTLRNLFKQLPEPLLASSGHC
# Summary of the method: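 Changes in reporter mRNA, rather than exogenous chimeric receptor activity, reflect native C/EBP signalling in transfected HepG2 cells dosed for 24 h; transcripts are detected by RT-PCR and capillary electrophoresis.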
# [3] = ATG_CMV_CIS: Attagene CIS-FACTORIAL HepG2 Assay for human CMV (Internal Marker) (AID 2282928); conditions: HepG2 CMV promoter reporter, transcription factor profiling; actives raise or lower the signal;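 further: endpoint acts as a background internal control marker rather than a target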
# Summary of the method: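 24 h chemical treatment, HepG2 with transient multi-reporter transfection; RNA → oligo(dT) RT → PCR → 6-FAM extension → HpaI digest → CE fluorescence. Bidirectional fit, DMSO negative control.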
# [4] = ATG_DR4_LXR_CIS: Attagene CIS-FACTORIAL HepG2 Assay for human Liver X Receptor (LXR), DR4 submotif (AID 2282929); conditions: HepG2 Attagene DR4 cis-reporter, mRNA transcription; actives raise or lower the signal
# Summary of the method: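 HepG2, transient MRTU transfection, cis-element (DR4) promoter; 24 h compound exposure; total RNA → oligo(dT) RT → PCR → 6-FAM primer extension → HpaI cut → CE. Gain/loss vs DMSO, bidirectional fit.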
# [5] = molecular target: Aryl hydrocarbon receptor (Homo sapiens) (UniProt P35869); assay: ATG_Ahr_CIS: Attagene CIS-FACTORIAL HepG2 Assay for human Aryl Hydrocarbon Receptor (Ahr) (AID 2282930); conditions: HepG2 AhR cis-factorial reporter transcription; actives raise or lower the signal
# Chain of Aryl hydrocarbon receptor (Homo sapiens) (P35869 whole entry, looked up): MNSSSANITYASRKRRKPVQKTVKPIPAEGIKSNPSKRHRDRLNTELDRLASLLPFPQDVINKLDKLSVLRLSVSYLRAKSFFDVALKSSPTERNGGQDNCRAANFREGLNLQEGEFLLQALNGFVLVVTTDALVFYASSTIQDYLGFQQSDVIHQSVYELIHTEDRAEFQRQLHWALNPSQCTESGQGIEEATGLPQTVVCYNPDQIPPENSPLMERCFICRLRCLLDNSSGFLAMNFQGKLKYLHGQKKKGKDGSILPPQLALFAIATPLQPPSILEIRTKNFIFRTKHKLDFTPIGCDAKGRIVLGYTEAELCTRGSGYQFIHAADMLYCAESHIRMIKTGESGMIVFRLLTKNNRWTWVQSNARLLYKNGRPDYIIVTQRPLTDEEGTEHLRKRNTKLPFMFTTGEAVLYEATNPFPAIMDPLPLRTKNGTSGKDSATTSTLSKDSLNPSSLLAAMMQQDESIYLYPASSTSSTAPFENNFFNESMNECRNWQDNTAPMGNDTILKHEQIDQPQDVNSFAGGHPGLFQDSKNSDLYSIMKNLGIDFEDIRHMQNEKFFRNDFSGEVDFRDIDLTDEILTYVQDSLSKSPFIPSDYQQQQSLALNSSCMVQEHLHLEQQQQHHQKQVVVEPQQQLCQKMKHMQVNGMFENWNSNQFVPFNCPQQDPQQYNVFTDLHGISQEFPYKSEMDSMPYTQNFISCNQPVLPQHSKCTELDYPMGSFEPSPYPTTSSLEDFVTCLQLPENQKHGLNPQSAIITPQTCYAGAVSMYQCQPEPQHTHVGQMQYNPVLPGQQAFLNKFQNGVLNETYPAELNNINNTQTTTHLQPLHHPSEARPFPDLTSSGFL
# Summary of the method: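 HepG2, transient MRTU (cis) transfection, 24 h exposure. RNA → cDNA → PCR → 6-FAM primer extension → HpaI 2 h 37 C → CE. Fit: bidirectional, DMSO baseline.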
# [6] = ATG_AP_1_CIS: Attagene CIS-FACTORIAL HepG2 Assay for human Activator Protein 1 (AP-1) (AID 2282931); conditions: HepG2 Attagene cis-factorial AP-1 reporter mRNA; actives raise or lower the signal
# Summary of the method: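 Transient MRTU transfection of HepG2 → 24 h chemical treatment → RNA isolation, RT-PCR, 6-FAM labelling, HpaI digest → capillary electrophoresis. Fit: bidirectional, DMSO negative control.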
# [7] = ATG_AP_2_CIS: Attagene CIS-FACTORIAL HepG2 Assay for human Activator Protein 2 (AP-2) (AID 2282932); conditions: HepG2 AP-2 cis-reporter, Attagene transcription factor profiling; actives raise or lower the signal
# Summary of the method: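 Transiently transfected HepG2 cells are exposed to chemical for 24 h. Reporter transcripts are then measured as fluorescence following RT-PCR and capillary separation, and gain- or loss-of-signal is fitted relative to DMSO.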
# [8] = ATG_BRE_CIS: Attagene CIS-FACTORIAL HepG2 Assay for human Bone Morphogenetic Protein (BMP) Response Element (BRE) (AID 2282933); conditions: HepG2 BMP response element reporter, Attagene transcription factor profiling; actives raise or lower the signal
# Summary of the method: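 Transient MRTU transfection of human HepG2 liver cells; 24 h compound treatment; total RNA isolated, reverse-transcribed, PCR-amplified, 6-FAM labelled, HpaI-cut, capillary electrophoresis. DMSO = negative control/baseline, bidirectional fit.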
# [9] = molecular target: Transcription factor E2F1 (Homo sapiens) (UniProt Q01094); assay: ATG_E2F_CIS: Attagene CIS-FACTORIAL HepG2 Assay for human E2F Transcription Factor 1 (AID 2282935); conditions: HepG2 Attagene cis-reporter, E2F reporter RNA transcripts; actives raise or lower the signal
# Chain of Transcription factor E2F1 (Homo sapiens) (Q01094 whole entry, looked up): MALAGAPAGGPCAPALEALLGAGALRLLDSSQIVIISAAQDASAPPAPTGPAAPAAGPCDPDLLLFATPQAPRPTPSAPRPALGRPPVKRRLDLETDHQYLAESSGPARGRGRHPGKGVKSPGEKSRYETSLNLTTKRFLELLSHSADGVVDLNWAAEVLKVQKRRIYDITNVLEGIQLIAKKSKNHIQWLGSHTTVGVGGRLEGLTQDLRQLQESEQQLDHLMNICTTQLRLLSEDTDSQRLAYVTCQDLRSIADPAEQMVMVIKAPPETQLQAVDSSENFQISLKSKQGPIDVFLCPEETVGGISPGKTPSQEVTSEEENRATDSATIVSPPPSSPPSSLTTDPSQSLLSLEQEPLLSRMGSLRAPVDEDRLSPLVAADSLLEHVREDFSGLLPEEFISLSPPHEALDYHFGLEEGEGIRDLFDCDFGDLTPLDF
# Summary of the method: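 Fluorescent RT-PCR products, digested with HpaI for 2 h at 37 C, are separated by capillary electrophoresis. Source RNA comes from transfected HepG2 cultures treated for 24 h.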
# [10] = ATG_E_Box_CIS: Attagene CIS-FACTORIAL HepG2 Assay for human Enhancer Box (E-box) (AID 2282936); conditions: HepG2 E-box cis-reporter transcription, actives raise or lower the signal
# Summary of the method: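 Fluorescent reporter fragments separated by capillary electrophoresis gave the signal; mRNA came from HepG2 cells transfected with cis-element reporters and treated 24 h. Curves fitted bidirectionally relative to DMSO controls.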
# [11] = ATG_M_61_CIS: Attagene CIS-FACTORIAL HepG2 Assay for M61 Transcription Factor (Internal Marker) (AID 2282937); conditions: HepG2 Attagene CIS-FACTORIAL M61 internal marker reporter; actives raise or lower the signal
# Summary of the method: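 Human liver HepG2, transient MRTU transfection (cis promoter elements), 24 h compound. Total RNA → oligo(dT) RT → PCR → FAM label → HpaI → CE. Internal background marker; bidirectional fitting, DMSO = baseline.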
# [12] = ATG_EGR_CIS: Attagene CIS-FACTORIAL HepG2 Assay for human Early Growth Response 1 (EGR1) (AID 2282938); conditions: HepG2 Attagene CIS-FACTORIAL EGR reporter mRNA; actives raise or lower the signal
# Summary of the method: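 Transient transfection of human HepG2 with multiple cis-regulated reporter units, chemical exposure 24 h, total RNA isolated. Reverse transcription, PCR, fluorescent labelling and capillary electrophoresis quantify reporter transcripts; activity fitted bidirectionally against DMSO.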
# [13] = ATG_Ets_CIS: Attagene CIS-FACTORIAL HepG2 Assay for human Erythroblast Transformation Specific (ETS) (AID 2282941); conditions: HepG2 ETS cis-reporter transcription, actives raise or lower the signal
# Summary of the method: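 Cis-regulated reporter mRNA induction in HepG2 (transient transfection), 24 h exposure, RT-PCR plus capillary electrophoresis detection; DMSO serves as negative control and baseline.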
# [14] = molecular target: Hepatocyte nuclear factor 3-beta (Homo sapiens) (UniProt Q9Y261); assay: ATG_FoxA2_CIS: Attagene CIS-FACTORIAL HepG2 Assay for human Forkhead box A2 (FOXA2) (AID 2282942); conditions: HepG2 cis-reporter transcription factor activity, 24 h; actives raise or lower the signal
# Chain of Hepatocyte nuclear factor 3-beta (Homo sapiens) (Q9Y261 whole entry, looked up): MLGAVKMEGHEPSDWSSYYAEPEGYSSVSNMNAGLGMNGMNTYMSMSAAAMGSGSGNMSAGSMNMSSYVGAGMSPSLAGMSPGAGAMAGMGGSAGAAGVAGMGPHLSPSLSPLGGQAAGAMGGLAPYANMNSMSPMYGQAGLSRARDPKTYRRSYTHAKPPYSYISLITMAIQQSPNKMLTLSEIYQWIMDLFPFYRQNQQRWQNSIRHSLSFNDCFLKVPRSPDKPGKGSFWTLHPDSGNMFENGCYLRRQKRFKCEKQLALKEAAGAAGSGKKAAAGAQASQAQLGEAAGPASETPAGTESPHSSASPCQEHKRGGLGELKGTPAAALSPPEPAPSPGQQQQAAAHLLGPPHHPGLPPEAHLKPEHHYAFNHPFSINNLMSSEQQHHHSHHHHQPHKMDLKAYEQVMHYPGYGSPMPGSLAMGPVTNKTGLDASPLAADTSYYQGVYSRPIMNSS
# Summary of the method: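 Transient MRTU transfection of HepG2 liver cells; 24 h treatment; total RNA → oligo(dT) RT → PCR → FAM primer extension → HpaI cut → CE. Bidirectional fit vs DMSO.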
# [15] = ATG_FoxO_CIS: Attagene CIS-FACTORIAL HepG2 Assay for human Forkhead box O (FoxO) (AID 2282943); conditions: HepG2 Attagene cis-reporter, FoxO element, mRNA; actives raise or lower the signal
# Summary of the method: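 Human hepatoma HepG2 cells carry transiently introduced reporter transcription units controlled by cis promoter elements. Chemical treatment lasted 24 h, and mRNA signal was compared with DMSO.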
# [16] = ATG_GATA_CIS: Attagene CIS-FACTORIAL HepG2 Assay for human GATA Binding Protein (AID 2282944); conditions: HepG2 GATA cis-element reporter, Attagene multiplex mRNA; actives raise or lower the signal
# Summary of the method: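 Transient MRTU transfection, HepG2, 24 h compound exposure. Total RNA → oligo(dT) RT → PCR → 6-FAM primer extension → HpaI cut → CE. Bidirectional fit vs DMSO.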
# [17] = ATG_GLI_CIS: Attagene CIS-FACTORIAL HepG2 Assay for human Zinc Finger Protein GLI1 (AID 2282945); conditions: HepG2, Attagene cis-factorial reporter mRNA, GLI element; actives raise or lower the signal
# Summary of the method: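 Bidirectional curve fits relative to DMSO, using reporter mRNA levels from RT-PCR plus capillary electrophoresis. Cells were HepG2 transiently carrying cis-regulated reporter constructs, harvested 24 h after dosing.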
# [18] = ATG_M_19_CIS: Attagene CIS-FACTORIAL HepG2 Assay for M19 Transcription Factor (Internal Marker) (AID 2282939); conditions: HepG2 Attagene CIS-FACTORIAL M19 internal marker reporter; actives raise or lower the signal
# Summary of the method: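 Transfect HepG2 with MRTU reporter library → dose chemical, 24 h → isolate total RNA, reverse-transcribe with oligo(dT) → PCR, 6-FAM label, HpaI cut (2 h, 37 C) → capillary electrophoresis. Bidirectional fit vs DMSO.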
structure (smiles),measurement,setting,value
CC1CCC(C(C)CS)CC1S (stereo not drawn),AC50,[1],33.4 µM (active)
same,outcome,[2],inactive
same,outcome,[3],inactive
same,outcome,[4],inactive
same,AC50,[5],45.9 µM (active)
same,outcome,[6],inactive
same,outcome,[7],inactive
same,outcome,[8],inactive
same,AC50,[9],55.1 µM (active)
same,outcome,[10],inactive
same,outcome,[11],inactive
same,outcome,[12],inactive
same,outcome,[13],inactive
same,outcome,[14],inactive
same,outcome,[15],inactive
same,AC50,[16],61.1 µM (active)
same,outcome,[17],inactive
O=C(Cl)c1cccc(C(=O)Cl)c1,outcome,[1],inactive
same,outcome,[2],inactive
same,outcome,[3],inactive
same,outcome,[4],inactive
same,outcome,[5],inactive
same,outcome,[6],inactive
same,outcome,[7],inactive
same,outcome,[8],inactive
same,outcome,[9],inactive
same,outcome,[10],inactive
same,outcome,[11],inactive
same,outcome,[12],inactive
same,outcome,[18],inactive
same,outcome,[13],inactive
same,outcome,[14],inactive
same,outcome,[15],inactive
same,outcome,[16],inactive
same,outcome,[17],inactive
CCCc1ccccc1O,outcome,[1],inactive
same,outcome,[2],inactive
same,outcome,[3],inactive
same,outcome,[4],inactive
same,AC50,[5],23.9 µM (active)
same,outcome,[6],inactive
same,outcome,[7],inactive
same,outcome,[8],inactive
same,outcome,[9],inactive
same,outcome,[10],inactive
same,outcome,[11],inactive
same,outcome,[12],inactive
same,outcome,[18],inactive
same,outcome,[13],inactive
same,outcome,[15],inactive
same,outcome,[16],inactive
same,outcome,[17],inactive
CC(=O)Nc1ccc(C)cc1C,outcome,[1],inactive
same,outcome,[2],inactive
same,outcome,[3],inactive
same,outcome,[4],inactive
same,outcome,[5],inactive
same,outcome,[6],inactive
same,outcome,[7],inactive
same,outcome,[8],inactive
same,outcome,[9],inactive
same,outcome,[10],inactive
same,outcome,[11],inactive
same,outcome,[12],inactive
same,outcome,[14],inactive
same,outcome,[15],inactive
same,outcome,[16],inactive
same,outcome,[17],inactive
C=C(C)C1CCC(C)CC1O (stereo not drawn),outcome,[1],inactive
same,outcome,[2],inactive
same,outcome,[3],inactive
same,outcome,[4],inactive
same,outcome,[5],inactive
same,outcome,[6],inactive
same,outcome,[7],inactive
same,outcome,[8],inactive
same,outcome,[9],inactive
same,outcome,[10],inactive
same,outcome,[11],inactive
same,outcome,[12],inactive
same,outcome,[14],inactive
same,outcome,[16],inactive
same,outcome,[17],inactive
NC(=O)NC1NC(=O)NC1=O (stereo not drawn),outcome,[1],inactive
same,outcome,[2],inactive
same,outcome,[3],inactive
same,outcome,[4],inactive
same,outcome,[5],inactive
same,outcome,[6],inactive
same,outcome,[7],inactive
same,outcome,[8],inactive
same,outcome,[9],inactive
same,outcome,[10],inactive
same,outcome,[11],inactive
same,outcome,[12],inactive
same,outcome,[18],inactive
same,outcome,[13],inactive
same,outcome,[15],inactive
same,outcome,[16],inactive
same,outcome,[17],inactive
CCCC[n+]1ccccc1,outcome,[1],inactive
same,outcome,[2],inactive
same,outcome,[3],inactive
same,outcome,[4],inactive
same,outcome,[5],inactive
same,outcome,[6],inactive
same,outcome,[7],inactive
same,outcome,[8],inactive
same,outcome,[9],inactive
same,outcome,[10],inactive
same,outcome,[11],inactive
same,outcome,[12],inactive
same,outcome,[18],inactive
same,outcome,[13],inactive
same,outcome,[14],inactive
same,outcome,[16],inactive
same,outcome,[17],inactive
CCCCC/C=C/C=C/C=O,outcome,[1],inactive
same,outcome,[2],inactive
same,outcome,[3],inactive
same,AC50,[4],167 µM (active)
same,outcome,[5],inactive
same,outcome,[6],inactive
same,outcome,[7],inactive
same,outcome,[8],inactive
same,outcome,[9],inactive
same,outcome,[10],inactive
same,outcome,[11],inactive
same,outcome,[12],inactive
same,outcome,[18],inactive
same,outcome,[13],inactive
same,outcome,[16],inactive
same,outcome,[17],inactive
